Bioassay records deposited in PubChem BioAssay by several laboratories.
Rows were chosen to be rich in hits. Some 3.9% of all compounds tested hit in one or more screens of this group.
Rtt109 HAT inh: inhibitors of Candida albicans Rtt109/Vps75 histone acetyltransferase. purified Rtt109/Vps75, ThioGlo CoA-SH fluorescence, 4 h. 0.16% of 330,000 active. Q5AAJ8. inhibition, % at 34.9 µM;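 active = inhibition of at least 50% in every replicate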
Target sequence (Q5AAJ8 whole entry, looked up): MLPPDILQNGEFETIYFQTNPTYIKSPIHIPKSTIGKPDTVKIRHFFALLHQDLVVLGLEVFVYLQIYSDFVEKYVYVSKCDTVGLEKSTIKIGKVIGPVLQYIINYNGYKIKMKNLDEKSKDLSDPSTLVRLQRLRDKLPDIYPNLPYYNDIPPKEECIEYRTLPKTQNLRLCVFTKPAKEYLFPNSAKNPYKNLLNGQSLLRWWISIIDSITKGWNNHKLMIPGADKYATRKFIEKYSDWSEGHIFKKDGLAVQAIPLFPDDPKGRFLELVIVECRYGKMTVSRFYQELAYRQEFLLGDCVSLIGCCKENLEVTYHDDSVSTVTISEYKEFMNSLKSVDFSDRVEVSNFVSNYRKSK
WT yeast gro inh: growth inhibition of WT yeast, mitochondrial fusion screen. mitochondrial fusion phenotypic screen, WT strain. inhibition, % at 10 µM. 2.1% of 190,000 active. AID 1362; in the data active = inhibition above about 58%; tested in S. cerevisiae
TPT1 inh: blocks Candida albicans tRNA 2'-phosphotransferase | 0.81% of 300,000 active | AID 1962 | inhibition, % at 5 µM | recombinant caTPT1, FP RNA substrate dephosphorylation;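 active = inhibition above the mean of all tested compounds plus 3 SD, set per screening campaign, cut at about 24% in these data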;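 also: plate controls were DMSO alone for no effect and ferristatin control at 100 nM for full effect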
Platelet DG rel: modulates dense granule release in human platelets; human platelet-rich plasma, SFLLRN dense granule ATP release, luminescence; inhibition, %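 (compounds screened at 7.5 µM in platelet-rich plasma)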; 0.22% of 300,000 active; AID 1663;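 active = mean replicate score, as percent of positive control, at or above 50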
PHOSPHO1 inh: blocks human PHOSPHO1 phosphatase activity; AID 1565; Q8TCT1; recombinant PHOSPHO1, absorbance phosphatase assay; 1.1% of 290,000 active; inhibition, % at 13.3 µM; in the data active = inhibition above about 60%
SKKanGAS inh: blocks kanamycin growth of S. pyogenes SKKanGAS strain; inhibition, % at 7.5 µM; 1.3% of 300,000 active; BacTiter-Glo, 6 h; AID 1662;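 active = mean replicate score, as percent of positive control median, at least 50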;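 also: strain carries kanamycin resistance gene driven by streptokinase promoter and grows in 40 µg/ml kanamycin; loss of luminescence reflects streptokinase promoter inhibition or plain growth inhibition; 0% = median of DMSO wells and 100% = positive control at its reference dose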
* = called active by the depositor; · = no result shown.

SMILES	Rtt109 HAT inh	WT yeast gro inh	TPT1 inh	Platelet DG rel	PHOSPHO1 inh	SKKanGAS inh
Cc1ccc(OCC(=O)NNC(=S)NC(=O)c2ccc(Br)o2)c(C)c1	9.7	·	·	4.4	-7.5	93.0*
CCCCCCCOC1(c2ccccc2)OC(=O)c2ccccc21 (centres undefined)	6.6	54.9	0.6	-1.3	-2.8	9.1
CN(C)c1ccnc2sc(C(N)=O)c(N)c12	-2.7	-10.1	-2.3	-1.5	60.8*	0.9
CCn1ccnc1CNC(=O)c1ccc2oc(CCCc3ccccc3)nc2c1	-1.1	·	-1.1	26.6	-2.4	34.6
O=C1NC(=S)S/C1=C\c1ccc(SCc2ccco2)o1	3.9	69.5*	90.2*	·	80.1*	·
COC(=O)C1CSc2[nH]c(=O)sc2C1c1ccc(OC)c(OC)c1 (centres undefined)	5.9	76.9*	-7.6	-1.4	-45.1	1.4
Cc1nc(N2CCCCC2C)c2c(C)c(C(=O)Nc3cccc(C(F)(F)F)c3)sc2n1 (centres undefined)	-0.1	68.1*	-0.1	7.4	-25.8	32.6
O=C(CCc1nnc(CCCCc2ccccc2)o1)NCCN1CCCCC1=O	-1.8	10.3	-1.8	-1.1	60.1*	-6.6
C=CCSc1nnc(-c2cc(Br)ccc2N)c(=O)[nH]1	-2.6	14.1	1.0	1.7	90.4*	9.2
C=CCCCCCCCCc1nc(=S)[nH][nH]1	0.3	74.8*	0.9	-0.3	60.1*	-3.5
CCOCCCn1c(=S)[nH]c2cc(C(=O)N3CCN(C4CCCCC4)CC3)ccc2c1=O	5.9	·	-2.2	-3.0	12.7	6.9
CCOc1ccccc1OCc1nn2c(COc3ccccc3)nnc2s1	14.7	20.0	-3.5	4.0	-0.3	-6.4
CCN(C(=O)COC(=O)c1oc2ccc(OC)cc2c1C)C1CCS(=O)(=O)C1 (centres undefined)	-2.2	·	·	·	·	·
CCc1noc(C)c1C(=O)Nc1ccccc1C(C)(C)C	-11.7	·	0.4	1.3	21.2	-2.2
O=C(/C=C/c1ccc2c(c1)OCCO2)c1ccccc1	7.7	·	-2.0	16.3	32.2	1.1
O=C(NCC(=O)N(Cc1ccco1)C(C(=O)NC1CCCC1)c1cccnc1)c1ccco1 (centres undefined)	-9.3	17.4	0.6	0.9	·	-6.4
CC(=O)c1c(C)[nH]c(C(=O)CSc2nnc(-c3ccco3)n2Cc2ccccc2)c1C	1.6	28.2	-2.1	-0.5	62.2*	7.5
C/C=C/Cn1c(SC)nc2c1c(=O)[nH]c(=O)n2C	9.0	-9.0	-1.6	-0.4	71.4*	3.6
Cn1c(SCC(=O)NC2CC2)nnc1-c1ccc(Cl)cc1	1.8	·	·	·	·	·
COc1ccc(S(=O)(=O)N2CCC(Nc3ccccc3Cl)CC2)cc1	5.7	·	·	-2.0	61.0*	-16.2
Cc1ccc(C(=O)OC2OC(=O)C(Cl)=C2N2CCOCC2)cc1 (centres undefined)	-7.3	-6.4	-3.0	-9.0	-4.6	74.8*
O=C(NNC(=O)c1ccc(NC(=O)c2ccccc2)cc1)c1ccc(F)cc1	4.9	·	-2.7	-1.1	57.8	4.4
CCOC(=O)C1(C)/C(=N/Nc2cccc(Cl)c2)C(=O)C(=O)N1c1ccccc1 (centres undefined)	-0.3	-4.8	-1.9	2.4	0.1	3.1
Cc1nn(-c2ccccc2)c(N)c1-c1ccccc1	-0.3	4.9	-6.0	3.6	24.1	0.8
Cc1ccccc1NC(=O)Cn1c(CCC(=O)O)ccc1-c1cccs1	-3.9	-13.7	3.3	-3.0	8.8	3.0
O=C(N/N=C/c1c(Cl)cccc1Cl)c1n[nH]c2c1CCCC2	-1.2	74.7*	-2.2	0.3	5.7	-22.9
Cc1cc(C(=O)Nc2nc(-c3ccccn3)cs2)ccc1[N+](=O)[O-]	1.9	62.5*	-0.5	7.3	-98.1	91.4*
CCCCC(c1nnnn1CC1CCCO1)N1CCN(c2cc(Cl)ccc2C)CC1 (centres undefined)	-3.2	59.9*	·	-4.0	4.7	1.8
O=C(N/C(=C\c1ccc(Cl)cc1)C(=O)N1CCOCC1)c1ccc([N+](=O)[O-])cc1	7.2	12.8	2.8	-0.4	80.3*	-1.8
CCOC(=O)C(=NC(C)C)NNc1cc(Cl)ccc1Cl	·	18.3	-4.2	7.7	-2.4	2.3
